# Calls of active or inactive are those of the source. Unless noted, how the calls were made is not given here.
# Assays:
# [1] = HepG2 liver cancer cell viability effects, profiling panel, resazurin fluorescence, 24 h, PK04 Diversity Set (AID 1172); conditions: higher = more signal
# [2] = basal S. cerevisiae growth modulation, no modifier, primary screen, OD600, strain BY4716, 24 h, basal condition (AID 1173); conditions: OD600, 24 h, higher = more signal, called active from +8 up or from −8 down
# [3] = MM1S myeloma cell viability, profiling panel, resazurin fluorescence, basal, 24 h, PK04 Diversity Set (AID 1174); conditions: higher = more signal, called active from +8 up or from −8 down;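 further: MM1S multiple myeloma cell line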
# [4] = target: Dihydroorotate dehydrogenase (quinone), mitochondrial (Plasmodium falciparum (isolate 3D7)) (UniProt Q08210); assay: PfDHODH enzyme inhibitors, primary screen, biochemical, C-terminal His tag, absorbance 600 nm (AID 1175); conditions: DCIP absorbance 600 nm, higher = more signal, called active from +8 up or from −8 down;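 further: recombinant parasite enzyme with a five histidine tag at its C terminus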
# [5] = S. cerevisiae RM11-1a growth modifiers, primary screen, strain RM11-1a, OD600, basal, 24 h (AID 1177); conditions: OD600, 24 h, higher = more signal, called active from +8 up or from −8 down;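 further: cultures grown under basal conditions with no added stressor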
# [6] = E. coli acrAB mutant growth effects, primary screen, E. coli filamentation inducers, strain DRC39, OD650, 24 h (AID 1178); conditions: higher = more signal, called active from +8 up or from −8 down;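 further: growth measured as culture turbidity by optical density at 650 nm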
# [7] = E. coli acrAB mutant growth effects, primary screen, E. coli filamentation inducers, strain DRC39, OD650, 48 h (AID 1179);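 further: screen aims at cell division blockers that make cells filament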; conditions: E. coli DRC39 delta-acrAB growth, higher = more signal, called active from +8 up or from −8 down
# [8] = RPMI8226 myeloma cell viability, profiling panel, resazurin fluorescence, basal, 24 h, PK04 Diversity Set (AID 1180); conditions: higher = more signal;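 further: RPMI8826 multiple myeloma cell line at 5000 cells per well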
# [9] = target: E3 ubiquitin-protein ligase XIAP (Homo sapiens) (UniProt P98170); assay: XIAP binders, primary screen, biophysical, small-molecule microarray, fluorescence 635 nm (AID 1181); conditions: small-molecule microarray binding, higher = more signal;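 further: score merges 667 nm emission and signal to noise over triplicate slides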
# [10] = tested on: XIP peptide (Xip251-270) binding; assay: small-molecule binders of XIP peptide, primary screen, biochemical, small-molecule microarray, fluorescence 635/667 nm, 0.1 µg/mL protein (AID 1182); conditions: fluorescent protein binding, 635 nm, higher = more signal, called active from +8 up or from −8 down
# [11] = tested on: XIP peptide (Xip251-270); assay: small-molecule binders of XIP peptide, primary screen, biochemical, small-molecule microarray, fluorescence 635/667 nm, 0.5 µg/mL protein (AID 1183); conditions: small-molecule microarray binding, fluorescence 635 nm; higher = more signal
# [12] = Plasmodium falciparum growth inhibition, primary screen, strain 3D7, DAPI fluorescence, 100 nL (AID 1184);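 further: parasites grown inside human red blood cells in medium with human serum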; conditions: P. falciparum 3D7 growth, 3 d, higher = more signal
# [13] = target: Homeobox protein Hox-A13 (Mus musculus) (UniProt Q62424); assay: inhibitors of HoxA13-DNA binding, primary screen, biochemical, fluorescence polarization, labeled oligonucleotide (AID 1185); conditions: 15 min, higher = more signal, called active from +8 up or from −8 down
# [14] = inhibitors of hydroxyurea-induced Chk1 phosphorylation, primary screen, imaging, HeLa, phospho-Chk1 antibody, percent positive cells (AID 1186); conditions: hydroxyurea-induced phospho-Chk1 immunofluorescence imaging, higher = more signal
# [15] = inhibitors of hydroxyurea-induced Chk1 phosphorylation, primary screen, imaging, HeLa, phospho-Chk1 nuclear intensity (AID 1187); conditions: hydroxyurea-induced phospho-Chk1 immunofluorescence imaging, higher = more signal
# Sequence of Dihydroorotate dehydrogenase (quinone), mitochondrial (Plasmodium falciparum (isolate 3D7)) (Q08210 whole entry, looked up): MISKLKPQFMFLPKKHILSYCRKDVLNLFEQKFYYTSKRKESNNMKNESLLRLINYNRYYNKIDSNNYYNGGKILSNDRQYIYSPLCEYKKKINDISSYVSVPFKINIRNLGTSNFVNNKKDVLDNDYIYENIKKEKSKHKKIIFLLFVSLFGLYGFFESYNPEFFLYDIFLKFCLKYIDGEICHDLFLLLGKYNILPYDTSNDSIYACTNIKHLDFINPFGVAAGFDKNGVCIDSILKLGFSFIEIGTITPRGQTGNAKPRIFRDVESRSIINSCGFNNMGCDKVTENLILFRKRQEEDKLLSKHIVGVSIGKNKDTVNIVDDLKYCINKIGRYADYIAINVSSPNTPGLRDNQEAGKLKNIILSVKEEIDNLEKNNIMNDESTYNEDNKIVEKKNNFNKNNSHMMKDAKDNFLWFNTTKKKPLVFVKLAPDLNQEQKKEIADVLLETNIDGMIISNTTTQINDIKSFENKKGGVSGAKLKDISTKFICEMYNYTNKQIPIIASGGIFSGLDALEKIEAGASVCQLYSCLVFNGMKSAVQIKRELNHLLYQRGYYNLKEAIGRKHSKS
# Sequence of E3 ubiquitin-protein ligase XIAP (Homo sapiens) (P98170 whole entry, looked up): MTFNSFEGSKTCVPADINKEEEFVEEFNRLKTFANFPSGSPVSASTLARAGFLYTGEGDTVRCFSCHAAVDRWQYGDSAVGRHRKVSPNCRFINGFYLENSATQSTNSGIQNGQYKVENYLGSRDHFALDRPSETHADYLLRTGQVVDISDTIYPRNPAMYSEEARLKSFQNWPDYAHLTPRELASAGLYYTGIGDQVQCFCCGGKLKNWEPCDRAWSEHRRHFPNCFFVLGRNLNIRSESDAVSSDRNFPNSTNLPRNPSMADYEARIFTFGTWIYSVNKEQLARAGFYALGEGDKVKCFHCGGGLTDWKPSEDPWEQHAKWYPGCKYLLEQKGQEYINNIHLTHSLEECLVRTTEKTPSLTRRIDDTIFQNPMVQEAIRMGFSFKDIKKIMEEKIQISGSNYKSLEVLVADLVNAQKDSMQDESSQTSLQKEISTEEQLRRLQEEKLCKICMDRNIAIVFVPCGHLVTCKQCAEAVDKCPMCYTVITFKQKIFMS
# Sequence of Homeobox protein Hox-A13 (Mus musculus) (Q62424 whole entry, looked up): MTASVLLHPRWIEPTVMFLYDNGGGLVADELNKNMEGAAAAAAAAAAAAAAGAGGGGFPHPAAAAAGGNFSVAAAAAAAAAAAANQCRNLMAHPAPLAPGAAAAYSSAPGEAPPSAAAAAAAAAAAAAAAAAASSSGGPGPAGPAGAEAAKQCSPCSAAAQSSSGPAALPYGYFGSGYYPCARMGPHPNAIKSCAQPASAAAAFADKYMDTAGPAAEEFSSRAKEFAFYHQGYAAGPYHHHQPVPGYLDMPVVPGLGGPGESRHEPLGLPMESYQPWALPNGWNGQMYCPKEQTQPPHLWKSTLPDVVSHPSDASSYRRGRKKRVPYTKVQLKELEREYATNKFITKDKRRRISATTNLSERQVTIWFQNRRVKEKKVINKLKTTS
Structure (SMILES),z-score [1],z-score [2],z-score [3],composite z-score [4],z-score [5],z-score [6],z-score [7],z-score [8],composite z-score [9],composite z-score [10],composite z-score [11],z-score [12],z-score [13],z-score [14],z-score [15]
CN(C)CCCC[C@@H]1NC(=O)[C@@H]2C[C@H](C(=O)NCCCCCNC(=O)CS)[C@H](c3ccc(O)cc3)N2C1=O,-0.23,-0.312 (inactive),1.01 (inactive),-1.38 (inactive),-1.13 (inactive),0.964 (inactive),0.809 (inactive),0.975,0.104,0.207 (inactive),-0.279,0.386,-0.848 (inactive),-0.205 (inactive),-0.456 (inactive)
C[C@H]1NC(=O)[C@@H](C)NC(=O)[C@@]23C(=O)N[C@@H](Cc4ccccc4)C2[C@H](C)[C@@]2(C)O[C@H]2C3/C=C/C/C=C\CNC1=O (stereo not given in full),0.0975,-0.811 (inactive),1.02 (inactive),0.254 (inactive),0.776 (inactive),2.33 (inactive),1.58 (inactive),1.02,-0.198,0.378 (inactive),-0.166,-0.428,-3.98 (inactive),-0.318 (inactive),0.412 (inactive)
COC(=O)C[C@H]1O[C@]2(C(=O)N(C)c3ccccc32)[C@@H](C)[C@@H]1[Si](C)(C)c1ccc(OC)cc1,-0.0652,-4.08 (inactive),0.504 (inactive),0.939 (inactive),-1.41 (inactive),2.5 (inactive),0.871 (inactive),0.452,0.0942,-0.539 (inactive),0.414,-2.41,-6.13 (inactive),0.463 (inactive),0.688 (inactive)
C=C(COC)/C(=C/C[C@@H](OC(C)=O)c1cccc(OCCO)c1)c1cc(C(=O)OC)ccc1OC,1.21,-1.57 (inactive),0.49 (inactive),-0.733 (inactive),-0.489 (inactive),2.1 (inactive),1.47 (inactive),0.938,0.155,-0.496 (inactive),-0.5,-2.56,-4.24 (inactive),-0.8 (inactive),-0.95 (inactive)
CCCC[C@H]1OB(O)C[C@H]2C1=C(COC)C[C@H]1C(=O)N(Cc3ccccc3)C(=O)[C@H]12,1.13,-3.65 (inactive),0.518 (inactive),0.282 (inactive),-1.67 (inactive),2.53 (inactive),0.942 (inactive),0.283,-0.12,0.2 (inactive),0.0845,-0.386,-6.5 (inactive),-0.669 (inactive),-0.331 (inactive)
CCOC(=O)C[C@H]1[C@H](OC(=O)Cc2ccc3c(c2)OCO3)[C@@H](NC(=O)CC(C)C)c2cc(OCCCO)ccc2N1C(=O)c1ccccc1,1.05,-1.05 (inactive),0.548 (inactive),0.679 (inactive),-0.606 (inactive),2.13 (inactive),1.65 (inactive),0.458,0.0015,0.443 (inactive),-0.487,-0.584,-1.41 (inactive),-0.398 (inactive),-0.321 (inactive)
CC(C)[Si](OCCCNS(=O)(=O)c1ccc(Br)cc1)(C(C)C)C(C)C,1.49,-1.79 (inactive),0.766 (inactive),0.0026 (inactive),-2.85 (inactive),2.79 (inactive),2.3 (inactive),-1.26,-0.18,-0.0972 (inactive),0.195,-1.12,-0.361 (inactive),-0.672 (inactive),-1.01 (inactive)
C=CCNC(=O)[C@H]1[C@@H]2C(=O)O[C@@H](c3ccccc3)[C@@H](c3ccccc3)N2[C@@H](c2ccc(O)cc2)[C@]12C(=O)Nc1ccc(C#CCNC(N)=O)cc12,0.435,-0.558 (inactive),0.476 (inactive),-0.438 (inactive),-0.381 (inactive),0.574 (inactive),0.771 (inactive),0.917,0.0223,0.342 (inactive),0.0866,-0.491,-2.56 (inactive),0.191 (inactive),0.424 (inactive)
CC(C)(C)OC(=O)CC[C@@]1(C(=O)NCc2ccccc2)N=C(c2ccc(OCCCO)cc2)O[C@@H]1c1ccccc1,-0.956,-0.454 (inactive),-1.49 (inactive),-0.362 (inactive),-0.801 (inactive),2.23 (inactive),1.5 (inactive),-1.76,0.174,1.59 (inactive),0.93,-2.25,-5.51 (inactive),-1.17 (inactive),-1.29 (inactive)
Cc1ccc(N2C(=O)c3ccccc3[C@](C)(C(=O)O)[C@@H]2c2ccc(CO)cc2)nc1,0.522,-0.0489 (inactive),1.28 (inactive),0.217 (inactive),0.826 (inactive),0.826 (inactive),0.396 (inactive),1.27,-0.0641,-0.235 (inactive),-1.16,-0.63,-0.0226 (inactive),0.153 (inactive),0.522 (inactive)
COCCOC(=O)N1C(=O)[C@@]2(c3cc(C#CCNC(N)=O)ccc31)[C@H](c1ccc(OCCO)cc1)N1[C@H](c3ccccc3)[C@H](c3ccccc3)OC(=O)[C@H]1[C@@H]2C(=O)Nc1nc2ccccc2s1,-0.265,0.846 (inactive),1.48 (inactive),0.665 (inactive),2.46 (inactive),0.24 (inactive),0.782 (inactive),1.3,0.0472,0.329 (inactive),-0.444,-1.08,0.967 (inactive),0.0818 (inactive),0.238 (inactive)
C[N+](C)(C)CCCCNC(=O)[C@@H]1C[C@@H]2C(=O)N3CCC[C@H]3C(=O)N2[C@@H]1c1cccc(OCCO)c1,0.0931,0.0521 (inactive),0.982 (inactive),-31.2 (active),-1.27 (inactive),0.497 (inactive),0.0567 (inactive),0.947,-0.0619,3.4 (inactive),0.839,-0.294,-1.2 (inactive),-0.162 (inactive),0.319 (inactive)
C=CCOC(=O)[C@@H]1[C@H]2C(=O)O[C@H](c3ccccc3)[C@H](c3ccccc3)N2[C@H](c2ccc(OCCOC(=O)[C@H]3C[C@H]4C(=O)N5CCC[C@H]5C(=O)N4[C@H]3c3ccc(O)cc3)cc2)[C@@]12C(=O)Nc1ccccc12,-0.379,-0.117 (inactive),0.201 (inactive),0.0956 (inactive),0.256 (inactive),0.197 (inactive),-0.148 (inactive),1.03,-0.217,1.22 (inactive),0.804,-2.01,1.59 (inactive),0.458 (inactive),0.895 (inactive)
C=CCC1=C[C@H]2[C@H]([C@@H]3C=C[C@]2(CC=C)C(=O)[C@]32CO2)[C@@]2(CO2)C1=O,0.177,-15.3 (active),-1.92 (inactive),-0.491 (inactive),-0.763 (inactive),2.57 (inactive),1.51 (inactive),-1.12,0.147,1.7 (inactive),-0.489,-0.0419,-1.29 (inactive),-0.556 (inactive),-0.606 (inactive)
CCOC(=O)C[C@H]1[C@H](OC(=O)c2ccccc2-c2ccccc2)[C@@H](NC(=O)C2CCCCC2)c2cc(OCCCO)ccc2N1C(=O)c1ccccc1,-0.206,-0.686 (inactive),0.609 (inactive),0.684 (inactive),1.33 (inactive),2.32 (inactive),1.37 (inactive),0.737,-0.0351,-0.339 (inactive),0.0325,-1.35,-3.05 (inactive),-0.319 (inactive),-0.0975 (inactive)
CCOC(=O)C[C@H]1[C@H](OC(=O)c2cc3ccccc3oc2=O)[C@@H](NC(=O)c2ccc3ccccc3c2)c2cc(OCCCO)ccc2N1C(=O)c1ccc2ccccc2n1,0.272,-2.13 (inactive),0.0578 (inactive),-0.172 (inactive),-1.06 (inactive),2.52 (inactive),1.23 (inactive),-0.536,-0.0454,0.227 (inactive),-0.333,-1.6,-1.06 (inactive),-0.0364 (inactive),0.034 (inactive)
CCCCO[C@H]1C[C@H]2C(Br)=C[C@@]1(CO)C(=O)[C@]21CO1,1.24,-3.84 (inactive),1.07 (inactive),-0.343 (inactive),-1.86 (inactive),2.66 (inactive),1.48 (inactive),0.999,-0.02,-0.631 (inactive),-0.329,0.0951,-0.0157 (inactive),-0.407 (inactive),-0.291 (inactive)
COCCOC(=O)N1C(=O)[C@@]2(c3cc(C#CCCO)ccc31)[C@H](C(=O)N1CCCCCCC1)[C@H]1C(=O)O[C@H](c3ccccc3)[C@H](c3ccccc3)N1[C@@H]2c1ccc(O)cc1,0.801,-1.74 (inactive),1.14 (inactive),0.138 (inactive),-2.75 (inactive),0.561 (inactive),1.43 (inactive),0.613,0.144,1.48 (inactive),0.63,-0.303,-0.579 (inactive),-0.424 (inactive),-0.457 (inactive)
COC(=O)c1c(CC[C@@H](CO)NC(=O)N[C@H](Cn2cc(-c3cncn3C)nn2)C(C)C)oc(C(C)=O)c1C(=O)OC,-0.623,-0.476 (inactive),0.254 (inactive),-4.63 (inactive),-1.06 (inactive),2.37 (inactive),1.47 (inactive),-0.0832,-0.0884,1.88 (inactive),-0.0139,-2.19,3.03 (inactive),-0.139 (inactive),0.233 (inactive)
CC(C)CNC(=O)[C@@]1(C)c2ccccc2C(=O)N(Cc2ccc(OC(F)(F)F)cc2)[C@H]1c1ccc(CO)cc1,0.518,-1.51 (inactive),1.88 (inactive),0.329 (inactive),-0.229 (inactive),0.726 (inactive),0.152 (inactive),1.75,0.149,-0.332 (inactive),-1.4,-1.12,-2.24 (inactive),-0.273 (inactive),-0.177 (inactive)
